Reference: PubChem BioAssay (NCATS)
Results filed as inconclusive are left out. Calls of active or inactive are those of the source. Calls follow the shape of the dose curve; as a rule, active = well fitted cell-killing curve with a large enough effect; inconclusive = small, poorly fitted or top-dose-only effect; inactive = flat fitted curve, though single readings scatter.

Key:
[1] = Cell Viability - LYMP2-008 (AID 980); conditions: LYMP2-008 lymphoblastoid cell viability, qHTS; series mostly up to 92.2 µM;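 also: cells exposed to compound for 24 h at 37 °C; nearly all actives have a fitted effect of over 60% in size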
How it was run: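 Cells seeded at 2500/well and rested 5 hr at 37 C; compounds added over a concentration range and incubated 24 hr at 37 C; CellTiter-Glo added, 30 min at room temperature; luminescence read and AC50 fitted with Hill model.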

[2] = Cell Viability - LYMP2-010 (AID 981); conditions: LYMP2-010 lymphoblastoid cell viability, qHTS; series mostly up to 92.2 µM;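 also: cells exposed to compound for 24 hours at 37 °C; nearly all actives have a fitted effect of over 55% in size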
How it was run: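 Steps: seed 2500 LYMP2-010 cells per well; incubate 5 hr at 37 C; add compound; incubate 24 hr at 37 C; add CellTiter-Glo, wait 30 min at room temperature; read luminescence. Concentration-response fitted to Hill equation for AC50.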

[3] = Cell Viability - LYMP2-012 (AID 982); conditions: LYMP2-012 lymphoblastoid cell viability qHTS; series mostly up to 92.2 µM;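 also: cellular ATP by luciferase luminescence where a drop means cytotoxicity; cells exposed to compound for one day before reading; nearly all actives have a fitted effect of over 55% in size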
[4] = Cell Viability - LYMP2-014 (AID 983); conditions: LYMP2-014 lymphoblastoid cells, viability qHTS; series mostly up to 92.2 µM;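 also: cells exposed to compound for 24 h at 37 °C; nearly all actives have a fitted effect of over 50% in size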
How it was run: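 Cells are plated at 2500/well and left 5 hr at 37 C. Compounds are added across a concentration range and incubated 24 hr at 37 C in complete medium. CellTiter-Glo is added, and luminescence is read after 30 min at room temperature.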

[5] = Cell Viability - LYMP2-016 (AID 984); conditions: LYMP2-016 lymphoblastoid cell viability, qHTS; series mostly up to 92.2 µM;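 also: cells exposed to compound for 24 hours at 37 °C; nearly all actives have a fitted effect of over 55% in size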
How it was run: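 Cells were seeded at 2500 per well and rested 5 hr before a 24 hr compound exposure at 37 C. Viability was then gauged as cellular ATP by luciferase luminescence, with AC50 values fitted to the Hill equation.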

[6] = Cell Viability - LYMP2-018 (AID 985); conditions: LYMP2-018 lymphoblastoid cells, viability (qHTS); series mostly up to 92.2 µM; also: nearly all actives have a fitted effect of over 50% in size
How it was run: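 Seed 2500 lymphoblastoid cells per well, incubate 5 hr at 37 C, add compound and incubate 24 hr at 37 C, add CellTiter-Glo, wait 30 min at room temperature, then read luminescence.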

[7] = Cell Viability - LYMP2-020 (AID 986); conditions: series mostly up to 92.2 µM;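 also: cells exposed to compound for 24 h at 37 °C; nearly all actives have a fitted effect of over 55% in size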
How it was run: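 Seed 2500 cells per well and incubate 5 hr at 37 C. Add compounds at a concentration series and incubate 24 hr at 37 C. Add CellTiter-Glo, wait 30 min at RT, read luminescence, and fit a Hill curve for AC50.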

[8] = Cell Viability - LYMP2-022 (AID 987); conditions: LYMP2-022 lymphoblastoid cell viability; series mostly up to 92.2 µM; also: nearly all actives have a fitted effect of over 55% in size
How it was run: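 Cells were seeded at 2500 per well, rested 5 hr at 37 C, and treated with titrated compounds for 24 hr at 37 C. Cellular ATP was then quantified by luciferase luminescence, and AC50 values were derived from Hill-modelled concentration-response curves.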

[9] = Cell Viability - LYMP2-024 (AID 988); conditions: LYMP2-024 lymphoblastoid cell viability; series mostly up to 92.2 µM; also: nearly all actives have a fitted effect of over 60% in size
How it was run: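 qHTS cytotoxicity, human lymphoblastoid line, complete medium; 24 h cpd treatment, 37 C; CellTiter-Glo ATP luminescence readout; tetraoctylammonium bromide positive control; AC50 via Hill fit.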

[10] = Cell Viability - LYMP2-026 (AID 989); conditions: LYMP2-026 lymphoblastoid cell viability, qHTS; series mostly up to 92.2 µM;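 also: cells exposed to compound for 24 h at 37 °C; nearly all actives have a fitted effect of over 50% in size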
How it was run: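 Cells are seeded at 2500 per well and held 5 hr at 37 C. Compounds are added in concentration series for 24 hr, then CellTiter-Glo reagent is applied and luminescence read.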

Measured: outcome

COc1ccc(CCC(=O)c2c(O)cc(O[C@@H]3O[C@H](CO)[C@@H](O)[C@H](O)[C@H]3O[C@@H]3O[C@@H](C)[C@H](O)[C@@H](O)[C@H]3O)cc2O)cc1O
inactive: all assays above

C=C1C[C@]23C[C@@]1(O)CC[C@H]2[C@@]12C=C[C@H](O)[C@@](C)(C(=O)O1)[C@H]2[C@@H]3C(=O)O
inactive: all assays above
